# Assay results from ChEMBL document CHEMBL2218924, “A broad activity screen in support of a chemogenomic map for kinase signalling research and drug discovery” (Biochem J, 2013).
# Experiments:
# [1] = biological target: T1, Ephrin type-A receptor 3 (Homo sapiens) (UniProt P29320); details: at 10 µM
# T1 sequence (whole entry): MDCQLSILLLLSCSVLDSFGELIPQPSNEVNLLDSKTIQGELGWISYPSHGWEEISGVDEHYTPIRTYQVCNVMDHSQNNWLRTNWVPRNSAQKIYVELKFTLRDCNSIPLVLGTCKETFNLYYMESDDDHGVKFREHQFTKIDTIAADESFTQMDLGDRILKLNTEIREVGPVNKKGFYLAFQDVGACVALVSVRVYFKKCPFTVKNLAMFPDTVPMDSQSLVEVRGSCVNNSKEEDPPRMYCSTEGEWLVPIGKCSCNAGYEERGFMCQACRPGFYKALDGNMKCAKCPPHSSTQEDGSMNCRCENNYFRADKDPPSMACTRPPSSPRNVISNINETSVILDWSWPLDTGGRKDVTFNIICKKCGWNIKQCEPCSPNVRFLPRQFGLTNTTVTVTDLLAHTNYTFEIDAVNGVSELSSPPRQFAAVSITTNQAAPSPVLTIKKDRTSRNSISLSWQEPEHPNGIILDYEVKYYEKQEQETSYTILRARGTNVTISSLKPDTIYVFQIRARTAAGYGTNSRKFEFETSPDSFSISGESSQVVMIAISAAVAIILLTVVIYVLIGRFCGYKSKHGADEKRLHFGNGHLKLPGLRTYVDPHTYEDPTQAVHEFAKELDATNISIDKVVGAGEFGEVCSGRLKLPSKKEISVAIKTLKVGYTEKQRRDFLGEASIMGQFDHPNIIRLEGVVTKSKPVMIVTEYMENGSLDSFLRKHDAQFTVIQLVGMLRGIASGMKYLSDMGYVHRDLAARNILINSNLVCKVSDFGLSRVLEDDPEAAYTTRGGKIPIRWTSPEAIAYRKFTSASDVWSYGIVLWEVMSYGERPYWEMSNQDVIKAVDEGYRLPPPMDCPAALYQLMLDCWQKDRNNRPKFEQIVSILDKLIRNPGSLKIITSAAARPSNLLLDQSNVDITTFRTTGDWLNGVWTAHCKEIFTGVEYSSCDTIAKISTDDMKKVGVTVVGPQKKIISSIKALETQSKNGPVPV
# [2] = biological target: Ephrin type-A receptor 4 (Homo sapiens) (UniProt P54764); details: at 1 µM
# [3] = biological target: Ephrin type-A receptor 4 (Homo sapiens) (UniProt P54764); details: at 10 µM
# [4] = biological target: Ephrin type-A receptor 5 (Homo sapiens) (UniProt P54756); details: at 1 µM
# [5] = biological target: Ephrin type-A receptor 5 (Homo sapiens) (UniProt P54756); details: at 10 µM
# [6] = biological target: Ephrin type-A receptor 7 (Homo sapiens) (UniProt Q15375); details: at 1 µM
# [7] = biological target: Ephrin type-A receptor 7 (Homo sapiens) (UniProt Q15375); details: at 10 µM
# [8] = biological target: T2, Ephrin type-A receptor 8 (Homo sapiens) (UniProt P29322); details: at 1 µM
# T2 sequence (whole entry): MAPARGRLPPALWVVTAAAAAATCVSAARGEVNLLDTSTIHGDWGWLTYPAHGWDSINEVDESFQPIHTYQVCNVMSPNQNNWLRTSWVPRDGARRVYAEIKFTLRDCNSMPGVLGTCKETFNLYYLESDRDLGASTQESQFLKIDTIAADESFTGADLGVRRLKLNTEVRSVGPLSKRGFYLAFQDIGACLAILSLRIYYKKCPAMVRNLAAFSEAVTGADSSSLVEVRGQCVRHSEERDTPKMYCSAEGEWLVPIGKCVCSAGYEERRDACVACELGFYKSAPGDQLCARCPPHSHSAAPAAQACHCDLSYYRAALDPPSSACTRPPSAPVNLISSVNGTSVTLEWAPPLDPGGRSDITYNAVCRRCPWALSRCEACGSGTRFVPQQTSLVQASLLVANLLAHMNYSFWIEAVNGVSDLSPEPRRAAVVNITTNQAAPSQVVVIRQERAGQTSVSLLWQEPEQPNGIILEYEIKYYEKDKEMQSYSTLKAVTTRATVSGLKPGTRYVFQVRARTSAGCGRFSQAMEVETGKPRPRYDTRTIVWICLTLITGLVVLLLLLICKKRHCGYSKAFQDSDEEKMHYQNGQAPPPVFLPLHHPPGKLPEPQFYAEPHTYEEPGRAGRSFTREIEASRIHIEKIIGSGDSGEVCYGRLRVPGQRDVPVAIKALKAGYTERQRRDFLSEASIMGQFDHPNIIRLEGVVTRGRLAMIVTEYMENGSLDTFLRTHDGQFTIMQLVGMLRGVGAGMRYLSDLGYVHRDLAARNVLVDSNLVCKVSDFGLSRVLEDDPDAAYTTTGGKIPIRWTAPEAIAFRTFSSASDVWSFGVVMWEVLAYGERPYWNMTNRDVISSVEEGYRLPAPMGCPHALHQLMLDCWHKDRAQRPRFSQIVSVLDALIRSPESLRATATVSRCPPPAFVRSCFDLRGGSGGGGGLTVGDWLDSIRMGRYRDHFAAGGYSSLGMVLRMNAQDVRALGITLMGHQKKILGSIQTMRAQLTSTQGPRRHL
# [9] = biological target: T2, Ephrin type-A receptor 8 (Homo sapiens); details: at 10 µM
# [10] = biological target: T3, Ephrin type-B receptor 1 (Homo sapiens) (UniProt P54762); details: at 1 µM
# T3 sequence (whole entry): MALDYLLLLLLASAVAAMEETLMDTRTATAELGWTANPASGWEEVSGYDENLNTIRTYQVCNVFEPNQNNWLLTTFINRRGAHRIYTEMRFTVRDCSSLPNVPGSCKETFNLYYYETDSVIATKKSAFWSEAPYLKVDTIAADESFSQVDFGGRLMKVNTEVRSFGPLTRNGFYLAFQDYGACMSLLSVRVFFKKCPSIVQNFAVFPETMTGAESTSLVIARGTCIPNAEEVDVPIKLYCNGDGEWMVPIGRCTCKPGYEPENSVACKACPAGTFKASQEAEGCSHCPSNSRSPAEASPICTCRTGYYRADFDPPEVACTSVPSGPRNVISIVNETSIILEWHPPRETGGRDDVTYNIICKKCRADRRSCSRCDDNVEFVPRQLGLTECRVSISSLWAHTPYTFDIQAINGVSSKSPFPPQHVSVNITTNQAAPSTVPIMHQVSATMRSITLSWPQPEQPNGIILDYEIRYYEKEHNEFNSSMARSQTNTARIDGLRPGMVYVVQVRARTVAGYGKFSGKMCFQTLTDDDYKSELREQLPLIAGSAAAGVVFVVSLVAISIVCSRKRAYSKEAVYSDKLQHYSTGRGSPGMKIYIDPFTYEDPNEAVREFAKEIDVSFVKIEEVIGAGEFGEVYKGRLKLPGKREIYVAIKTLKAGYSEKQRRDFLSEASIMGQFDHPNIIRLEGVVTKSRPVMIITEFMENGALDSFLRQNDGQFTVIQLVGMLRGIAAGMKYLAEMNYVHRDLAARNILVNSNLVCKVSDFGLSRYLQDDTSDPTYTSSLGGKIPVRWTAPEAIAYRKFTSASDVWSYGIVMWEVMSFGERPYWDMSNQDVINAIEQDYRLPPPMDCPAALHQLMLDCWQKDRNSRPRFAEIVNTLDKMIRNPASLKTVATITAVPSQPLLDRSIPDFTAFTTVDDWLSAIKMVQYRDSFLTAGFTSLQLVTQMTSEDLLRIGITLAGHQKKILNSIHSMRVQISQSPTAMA
# Chain of Ephrin type-A receptor 5 (Homo sapiens) (P54756 whole entry): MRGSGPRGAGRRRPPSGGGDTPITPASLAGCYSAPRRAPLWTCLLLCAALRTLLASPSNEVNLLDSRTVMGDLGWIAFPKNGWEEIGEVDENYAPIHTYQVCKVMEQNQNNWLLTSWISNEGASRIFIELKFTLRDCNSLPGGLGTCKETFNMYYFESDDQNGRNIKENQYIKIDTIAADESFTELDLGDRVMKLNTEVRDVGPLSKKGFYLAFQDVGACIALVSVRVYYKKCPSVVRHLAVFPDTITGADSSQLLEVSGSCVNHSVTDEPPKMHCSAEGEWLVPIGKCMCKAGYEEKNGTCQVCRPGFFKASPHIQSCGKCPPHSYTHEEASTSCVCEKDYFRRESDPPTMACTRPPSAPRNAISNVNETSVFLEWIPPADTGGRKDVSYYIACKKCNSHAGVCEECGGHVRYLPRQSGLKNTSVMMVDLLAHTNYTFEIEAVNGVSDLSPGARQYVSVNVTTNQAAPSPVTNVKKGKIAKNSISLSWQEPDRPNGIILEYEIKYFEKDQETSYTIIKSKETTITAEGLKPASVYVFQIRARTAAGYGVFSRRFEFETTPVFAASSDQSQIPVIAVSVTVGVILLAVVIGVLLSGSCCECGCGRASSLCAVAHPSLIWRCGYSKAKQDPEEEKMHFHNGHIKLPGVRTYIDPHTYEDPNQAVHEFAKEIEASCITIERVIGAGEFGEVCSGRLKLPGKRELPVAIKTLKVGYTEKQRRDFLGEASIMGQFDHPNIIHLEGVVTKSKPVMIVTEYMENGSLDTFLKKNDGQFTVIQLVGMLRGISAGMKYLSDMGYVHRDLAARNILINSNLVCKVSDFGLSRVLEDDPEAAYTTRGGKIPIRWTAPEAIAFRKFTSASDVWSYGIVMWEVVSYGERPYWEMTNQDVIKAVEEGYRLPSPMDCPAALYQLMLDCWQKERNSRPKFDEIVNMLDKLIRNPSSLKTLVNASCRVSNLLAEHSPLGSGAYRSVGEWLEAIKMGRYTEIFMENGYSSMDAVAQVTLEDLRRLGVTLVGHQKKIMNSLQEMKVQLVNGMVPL
# Chain of Ephrin type-A receptor 7 (Homo sapiens) (Q15375 28-998 limits assumed): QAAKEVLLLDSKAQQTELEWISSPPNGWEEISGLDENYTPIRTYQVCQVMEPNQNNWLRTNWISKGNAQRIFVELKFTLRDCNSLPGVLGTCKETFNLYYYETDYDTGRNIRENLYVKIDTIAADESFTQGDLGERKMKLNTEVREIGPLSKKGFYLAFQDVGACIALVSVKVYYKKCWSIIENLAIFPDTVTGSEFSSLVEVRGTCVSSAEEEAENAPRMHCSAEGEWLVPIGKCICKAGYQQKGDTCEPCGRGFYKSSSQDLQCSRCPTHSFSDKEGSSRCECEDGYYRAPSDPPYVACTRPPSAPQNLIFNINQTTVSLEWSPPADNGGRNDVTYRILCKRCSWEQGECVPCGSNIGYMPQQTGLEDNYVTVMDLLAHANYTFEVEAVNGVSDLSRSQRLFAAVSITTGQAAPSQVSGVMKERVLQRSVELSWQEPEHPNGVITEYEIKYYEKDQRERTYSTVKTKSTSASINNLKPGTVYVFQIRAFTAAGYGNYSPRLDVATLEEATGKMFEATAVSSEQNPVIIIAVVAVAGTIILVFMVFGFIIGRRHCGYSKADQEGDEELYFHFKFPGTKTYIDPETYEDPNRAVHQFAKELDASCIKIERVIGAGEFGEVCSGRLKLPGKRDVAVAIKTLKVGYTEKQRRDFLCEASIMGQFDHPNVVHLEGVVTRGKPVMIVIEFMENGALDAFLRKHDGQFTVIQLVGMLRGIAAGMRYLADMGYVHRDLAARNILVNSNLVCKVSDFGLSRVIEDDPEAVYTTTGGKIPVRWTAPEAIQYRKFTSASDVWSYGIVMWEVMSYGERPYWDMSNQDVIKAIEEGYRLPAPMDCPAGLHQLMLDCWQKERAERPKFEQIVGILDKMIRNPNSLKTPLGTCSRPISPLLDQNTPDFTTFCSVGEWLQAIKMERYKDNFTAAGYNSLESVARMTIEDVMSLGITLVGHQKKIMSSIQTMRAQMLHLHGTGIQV
# Chain of Ephrin type-A receptor 4 (Homo sapiens) (P54764 whole entry): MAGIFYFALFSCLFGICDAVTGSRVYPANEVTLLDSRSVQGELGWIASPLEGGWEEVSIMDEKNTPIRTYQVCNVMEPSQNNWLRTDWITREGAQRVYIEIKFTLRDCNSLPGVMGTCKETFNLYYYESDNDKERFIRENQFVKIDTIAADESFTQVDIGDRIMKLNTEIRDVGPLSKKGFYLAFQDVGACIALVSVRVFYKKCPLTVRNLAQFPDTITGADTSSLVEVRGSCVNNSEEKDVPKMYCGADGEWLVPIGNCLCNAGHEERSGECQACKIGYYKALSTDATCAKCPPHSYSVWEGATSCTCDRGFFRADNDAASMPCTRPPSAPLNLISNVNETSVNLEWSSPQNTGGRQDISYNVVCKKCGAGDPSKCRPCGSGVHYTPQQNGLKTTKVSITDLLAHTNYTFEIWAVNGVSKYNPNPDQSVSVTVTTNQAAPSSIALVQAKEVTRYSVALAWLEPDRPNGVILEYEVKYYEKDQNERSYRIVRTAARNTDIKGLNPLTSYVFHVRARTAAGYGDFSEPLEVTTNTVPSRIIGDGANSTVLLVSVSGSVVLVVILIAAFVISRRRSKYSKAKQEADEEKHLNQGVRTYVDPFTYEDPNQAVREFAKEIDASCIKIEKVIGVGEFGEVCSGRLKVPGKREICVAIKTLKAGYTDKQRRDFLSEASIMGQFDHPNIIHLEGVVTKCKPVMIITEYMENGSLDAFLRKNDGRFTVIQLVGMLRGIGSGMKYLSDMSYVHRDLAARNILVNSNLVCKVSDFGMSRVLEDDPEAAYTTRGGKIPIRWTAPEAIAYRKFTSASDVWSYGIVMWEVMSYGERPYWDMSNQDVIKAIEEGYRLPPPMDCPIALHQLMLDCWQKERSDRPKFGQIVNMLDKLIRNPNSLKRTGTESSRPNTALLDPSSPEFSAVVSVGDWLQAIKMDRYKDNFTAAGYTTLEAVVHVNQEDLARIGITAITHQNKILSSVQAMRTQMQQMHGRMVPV
compound,measurement,setting,value
N#C/C(=C(\N)Sc1ccc(N)cc1)c1ccccc1C(F)(F)F,residual activity,[1],99%
same,residual activity,[2],116%
same,residual activity,[3],112%
same,residual activity,[4],98%
same,residual activity,[5],95%
same,residual activity,[6],99%
same,residual activity,[7],89%
same,residual activity,[8],85%
same,residual activity,[9],87%
same,residual activity,[10],110%
